# Source: ChEMBL document CHEMBL1961873, “Compounds: GSK PKIS; Assays: Nanosyn kinase panel” (2012)
# Target: Calcium/calmodulin-dependent protein kinase type 1D (Homo sapiens) (UniProt Q8IU85)
# Conditions: at 0.1 µM
# Sequence of Calcium/calmodulin-dependent protein kinase type 1D (Homo sapiens) (Q8IU85 whole entry, looked up): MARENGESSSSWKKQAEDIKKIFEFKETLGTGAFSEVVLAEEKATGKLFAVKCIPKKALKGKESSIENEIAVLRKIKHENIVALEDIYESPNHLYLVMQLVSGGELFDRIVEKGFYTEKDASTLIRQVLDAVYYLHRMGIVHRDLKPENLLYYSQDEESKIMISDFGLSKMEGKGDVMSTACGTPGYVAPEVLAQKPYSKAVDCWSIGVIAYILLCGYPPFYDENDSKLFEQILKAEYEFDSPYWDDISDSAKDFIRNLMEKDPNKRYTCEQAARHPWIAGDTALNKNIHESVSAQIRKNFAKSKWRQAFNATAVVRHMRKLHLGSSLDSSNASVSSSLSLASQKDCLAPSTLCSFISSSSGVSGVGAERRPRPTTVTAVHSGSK
row,Compound,inhibition [%]
1,COc1ccc(-c2ccncc2)cc1C(N)=O,-0.75
2,CC(=O)Nc1cccc(C#Cc2cncnc2Nc2ccc(OCc3cccc(F)c3)c(Cl)c2)n1,0.41
3,Cc1ccc(C(=O)NC2CCCCC2)cc1-c1ccc(C(=O)NCC2CC2)cc1,3.13
4,COc1ccc(-c2nn3ncccc3c2-c2ccnc(Nc3ccc(Cl)c(C(F)(F)F)c3)n2)cc1,-0.51
5,CC1=C(C(=O)Nc2ccc3[nH]ncc3c2)C(c2ccc(F)cc2)NC(=O)N1 (configuration not stated),0.49
6,COc1cc2ncn(-c3cc(O[C@@H](C)c4ccccc4Cl)c(C(N)=O)s3)c2cc1OC,1.43
7,CS(=O)(=O)CCN(CC#N)Cc1ccc(-c2ccc3ncnc(Nc4ccc(OCc5cccc(F)c5)c(Cl)c4)c3c2)o1,-1.29
8,O=C1NC(=O)C(c2ccccc2Cl)=C1Nc1cccc(O)c1,1.44
9,COc1ccc(-c2coc3ncnc(N)c23)cc1,1.1
10,CS(=O)(=O)CCNCc1ccc(-c2ccc3ncnc(Nc4ccc(OCc5ccccc5)c(Cl)c4)c3c2)o1,-0.75
11,COc1cc2ncn(-c3cc(O[C@H](C)c4ccccc4Cl)c(C(N)=O)s3)c2cc1OC,1.01
12,CCn1c(-c2nonc2N)nc2cnc(Oc3cccc(NC(=O)c4ccc(OCCN5CCOCC5)cc4)c3)cc21,-0.02
13,CCn1c(-c2nonc2N)nc2c(N3CCCC3)nccc21,-0.31
14,Cc1nn(C)c2cc(N(C)c3ccnc(Nc4cccc(S(N)(=O)=O)c4)n3)ccc12,0.85
15,Fc1cccc(COc2ccc(Nc3ncnc4cc(-c5ccc[nH]5)sc34)cc2Cl)c1,1.56
16,CCn1c(-c2nonc2N)nc2c(C#CC(C)(C)O)nc(CN3CCCC3)cc21,1.23
17,O=C1Nc2ccc(C(=O)c3ccco3)cc2C1=Cc1cc(Cl)c(O)c(Cl)c1,-0.26
18,CC1=C(C(=O)Nc2ccc3[nH]ncc3c2)C(c2ccc3ccccc3c2)CC(=O)N1 (configuration not stated),-0.51
19,Fc1cccc(COc2ccc(Nc3ncnc4sc(-c5cccs5)cc34)cc2Cl)c1,-1.31

# Target: Calcium/calmodulin-dependent protein kinase type 1D (Homo sapiens) (UniProt Q8IU85)
# Conditions: at 1 µM
row,Compound,inhibition [%]
1,CCCN1CCC(Oc2cc(Nc3nc(Nc4cccc(F)c4C(N)=O)c4cc[nH]c4n3)c(OC)cc2Cl)CC1,23.1
2,COc1cc(C)c(NC(=O)CN(C)C)cc1Nc1nc(Nc2cccc(F)c2C(N)=O)c2cc[nH]c2n1,16.7
3,CC1=C(C(=O)Nc2ccc3[nH]ncc3c2)C(c2ccc(Cl)c(Cl)c2)CC(=O)N1 (configuration not stated),1.37
4,CCn1c(-c2nonc2N)nc2cncc(C(=O)N3CC[C@H](N)C3)c21,0.54
5,NS(=O)(=O)c1ccc(N/N=C2\C(=O)Nc3ccc(C(=O)NCCc4c[nH]cn4)cc32)cc1,3.93
6,CCCN1CCC=C(c2ccc(Nc3nc(Nc4ccccc4C(N)=O)c4cc[nH]c4n3)c(C)c2)C1,12.8
7,CCn1c(-c2nonc2N)nc2cncc(C(=O)N3CCNCC3)c21,2.87
8,Nc1nc(-c2ccc3c(c2)C(=Cc2cc(Br)c(O)c(Br)c2)C(=O)N3)cs1,9
9,COc1ccc2cc(-c3c(-c4ccncc4)nc(-c4ccc([S+](C)[O-])cc4)n3C)ccc2c1 (configuration not stated),0.68
10,CC(C)=Cc1cccc2c1/C(=N/Nc1ccc(S(N)(=O)=O)cc1)C(=O)N2,1.3
11,CS(=O)(=O)CCNCc1nc(-c2ccc3ncnc(Nc4ccc(F)c(Cl)c4)c3c2)cs1,1.23
12,NC(=O)c1ccc(-c2nc(-c3ccccn3)c(-c3ccc4c(c3)OCO4)[nH]2)cc1,0.23
13,COC(=O)Nc1nc2cc(Oc3cccc(NC(=O)Nc4cc(C(F)(F)F)ccc4F)c3)ccc2[nH]1,4.96
14,Cc1nnc(-c2ccc(C)c(-c3ccc(C(=O)Nc4cccc(C#N)c4)cc3)c2)o1,0.26
15,COc1ccc(-c2ccncc2)cc1C(N)=O,1.22
16,CC(=O)Nc1cccc(C#Cc2cncnc2Nc2ccc(OCc3cccc(F)c3)c(Cl)c2)n1,0.25
17,Cc1ccc(C(=O)NC2CCCCC2)cc1-c1ccc(C(=O)NCC2CC2)cc1,2.73

row,Compound,inhibition [%]
1,COc1ccc(-c2nn3ncccc3c2-c2ccnc(Nc3ccc(Cl)c(C(F)(F)F)c3)n2)cc1,-1.4
2,CC1=C(C(=O)Nc2ccc3[nH]ncc3c2)C(c2ccc(F)cc2)NC(=O)N1 (configuration not stated),-0.14
3,COc1cc2ncn(-c3cc(O[C@@H](C)c4ccccc4Cl)c(C(N)=O)s3)c2cc1OC,1.53
4,CS(=O)(=O)CCN(CC#N)Cc1ccc(-c2ccc3ncnc(Nc4ccc(OCc5cccc(F)c5)c(Cl)c4)c3c2)o1,-1.27
5,O=C1NC(=O)C(c2ccccc2Cl)=C1Nc1cccc(O)c1,4.28
6,COc1ccc(-c2coc3ncnc(N)c23)cc1,2.41
7,CS(=O)(=O)CCNCc1ccc(-c2ccc3ncnc(Nc4ccc(OCc5ccccc5)c(Cl)c4)c3c2)o1,1.29
8,COc1cc2ncn(-c3cc(O[C@H](C)c4ccccc4Cl)c(C(N)=O)s3)c2cc1OC,2.31
9,CCn1c(-c2nonc2N)nc2cnc(Oc3cccc(NC(=O)c4ccc(OCCN5CCOCC5)cc4)c3)cc21,2.35
10,CCn1c(-c2nonc2N)nc2c(N3CCCC3)nccc21,-0.81
11,Cc1nn(C)c2cc(N(C)c3ccnc(Nc4cccc(S(N)(=O)=O)c4)n3)ccc12,3.14
12,Fc1cccc(COc2ccc(Nc3ncnc4cc(-c5ccc[nH]5)sc34)cc2Cl)c1,1.16
13,CCn1c(-c2nonc2N)nc2c(C#CC(C)(C)O)nc(CN3CCCC3)cc21,2.08
14,O=C1Nc2ccc(C(=O)c3ccco3)cc2C1=Cc1cc(Cl)c(O)c(Cl)c1,0.48
15,CC1=C(C(=O)Nc2ccc3[nH]ncc3c2)C(c2ccc3ccccc3c2)CC(=O)N1 (configuration not stated),0.49
16,Fc1cccc(COc2ccc(Nc3ncnc4sc(-c5cccs5)cc34)cc2Cl)c1,0.18
